# Measured values published in the supplement of paper PMC10849652.
# The full data set covers some 8,800 targets. This sample favours those with a hit. About 0.5% of all pairs of compound and target were hits.
# Compound: CC1=C(C=C(C=C1)NC(=O)C2=CC(=CC=C2)C(C)(C)C#N)NC3=CC4=C(C=C3)N=CN(C4=O)C
# Assay: log2 fold change, soluble protein after heating vs DMSO (PISA); higher = thermal stabilisation; K562 lysate, 10 uM; active = over 0.2 and 3.5 SD of the protein, either way, in both replicates (recomputed)
# Outline: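 Dounce homogenisation of K562 pellets in PBS pH 7.4 with 1 mM MgCl2 produced a crude extract, used at 1 mg/mL protein. Exposure to 10 μM compound lasted 30 min, and aliquots were then heated for 3 min across 48°C-58°C, pooled and brought to 0.5% NP-40 at 4°C. The supernatant after 21,000xg for 90 min was quantified by TMTpro 16plex LC-MS/MS with channel sums equalised. Duplicate values are given as log-two fold change in thermal stability relative to solvent controls.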
# UniProt O95248, sequence (O95248 whole entry, looked up): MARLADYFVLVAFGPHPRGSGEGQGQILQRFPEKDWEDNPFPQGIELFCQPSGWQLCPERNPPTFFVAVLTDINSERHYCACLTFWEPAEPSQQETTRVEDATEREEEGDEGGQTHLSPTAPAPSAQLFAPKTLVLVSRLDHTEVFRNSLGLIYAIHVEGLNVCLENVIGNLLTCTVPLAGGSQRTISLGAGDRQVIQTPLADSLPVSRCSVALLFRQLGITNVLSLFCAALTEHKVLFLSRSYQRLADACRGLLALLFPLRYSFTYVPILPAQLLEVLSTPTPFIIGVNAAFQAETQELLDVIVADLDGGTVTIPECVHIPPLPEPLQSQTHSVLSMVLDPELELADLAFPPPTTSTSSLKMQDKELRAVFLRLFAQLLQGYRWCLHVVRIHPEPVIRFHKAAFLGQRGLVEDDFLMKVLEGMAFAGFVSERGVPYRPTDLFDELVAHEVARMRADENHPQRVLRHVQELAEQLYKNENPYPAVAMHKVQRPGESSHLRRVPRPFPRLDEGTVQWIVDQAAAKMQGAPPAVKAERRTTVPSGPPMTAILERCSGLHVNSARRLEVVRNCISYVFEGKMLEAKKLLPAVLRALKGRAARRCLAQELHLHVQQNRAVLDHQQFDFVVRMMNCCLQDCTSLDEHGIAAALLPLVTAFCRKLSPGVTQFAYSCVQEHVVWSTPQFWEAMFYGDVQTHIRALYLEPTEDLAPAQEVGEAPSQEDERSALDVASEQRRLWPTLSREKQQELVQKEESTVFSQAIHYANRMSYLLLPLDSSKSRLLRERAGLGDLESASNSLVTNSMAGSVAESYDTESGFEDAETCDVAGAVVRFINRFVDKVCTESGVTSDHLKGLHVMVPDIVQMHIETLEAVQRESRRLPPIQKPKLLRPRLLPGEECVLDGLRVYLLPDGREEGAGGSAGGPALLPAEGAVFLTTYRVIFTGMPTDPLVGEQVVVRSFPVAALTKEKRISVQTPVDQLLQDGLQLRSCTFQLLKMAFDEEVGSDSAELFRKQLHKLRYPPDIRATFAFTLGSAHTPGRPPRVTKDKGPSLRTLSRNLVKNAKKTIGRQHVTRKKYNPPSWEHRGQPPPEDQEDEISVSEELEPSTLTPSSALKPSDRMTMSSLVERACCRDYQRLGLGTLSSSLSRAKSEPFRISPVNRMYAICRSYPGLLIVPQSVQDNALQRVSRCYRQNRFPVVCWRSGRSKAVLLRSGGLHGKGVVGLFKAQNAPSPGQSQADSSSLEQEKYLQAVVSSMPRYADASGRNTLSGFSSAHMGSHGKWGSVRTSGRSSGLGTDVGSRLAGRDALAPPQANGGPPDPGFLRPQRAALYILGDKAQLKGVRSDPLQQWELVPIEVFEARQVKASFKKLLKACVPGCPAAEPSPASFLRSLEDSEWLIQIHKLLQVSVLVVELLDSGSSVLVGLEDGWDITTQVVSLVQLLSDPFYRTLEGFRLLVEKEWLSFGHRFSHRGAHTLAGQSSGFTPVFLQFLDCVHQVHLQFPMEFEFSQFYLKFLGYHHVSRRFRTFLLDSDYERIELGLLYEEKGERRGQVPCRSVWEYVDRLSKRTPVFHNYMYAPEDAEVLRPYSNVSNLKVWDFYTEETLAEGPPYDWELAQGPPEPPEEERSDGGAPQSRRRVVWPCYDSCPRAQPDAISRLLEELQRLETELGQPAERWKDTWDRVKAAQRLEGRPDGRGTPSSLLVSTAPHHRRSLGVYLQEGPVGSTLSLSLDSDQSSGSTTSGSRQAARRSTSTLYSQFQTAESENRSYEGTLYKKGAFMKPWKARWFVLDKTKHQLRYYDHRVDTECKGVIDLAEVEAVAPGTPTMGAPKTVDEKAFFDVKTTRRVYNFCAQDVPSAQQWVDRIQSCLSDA
# UniProt P23443, sequence (P23443 whole entry, looked up): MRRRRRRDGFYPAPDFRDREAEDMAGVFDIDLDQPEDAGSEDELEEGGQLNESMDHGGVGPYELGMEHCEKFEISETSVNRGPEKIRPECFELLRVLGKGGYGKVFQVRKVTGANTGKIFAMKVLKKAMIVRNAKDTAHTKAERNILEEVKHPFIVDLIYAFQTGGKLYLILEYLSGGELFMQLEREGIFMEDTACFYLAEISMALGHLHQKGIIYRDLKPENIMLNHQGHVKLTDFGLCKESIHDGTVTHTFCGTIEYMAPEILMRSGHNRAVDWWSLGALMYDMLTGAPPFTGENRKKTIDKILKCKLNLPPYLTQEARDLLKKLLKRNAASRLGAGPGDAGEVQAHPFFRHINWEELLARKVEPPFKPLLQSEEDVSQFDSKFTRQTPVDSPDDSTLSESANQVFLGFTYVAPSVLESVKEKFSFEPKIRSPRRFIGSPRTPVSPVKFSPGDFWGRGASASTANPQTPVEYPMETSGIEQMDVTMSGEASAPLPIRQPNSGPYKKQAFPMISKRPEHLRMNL
# UniProt P35250, sequence (P35250 whole entry, looked up): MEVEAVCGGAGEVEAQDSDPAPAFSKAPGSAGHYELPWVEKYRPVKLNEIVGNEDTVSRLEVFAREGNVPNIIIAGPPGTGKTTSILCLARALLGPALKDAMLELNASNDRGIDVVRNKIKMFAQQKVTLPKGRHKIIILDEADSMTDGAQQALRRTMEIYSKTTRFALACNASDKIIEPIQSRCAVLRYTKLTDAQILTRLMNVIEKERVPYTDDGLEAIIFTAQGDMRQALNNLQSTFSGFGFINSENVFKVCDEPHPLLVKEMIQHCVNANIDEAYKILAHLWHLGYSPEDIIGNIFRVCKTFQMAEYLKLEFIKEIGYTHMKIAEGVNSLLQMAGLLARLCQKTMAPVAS
# UniProt P35241, sequence (P35241 whole entry, looked up): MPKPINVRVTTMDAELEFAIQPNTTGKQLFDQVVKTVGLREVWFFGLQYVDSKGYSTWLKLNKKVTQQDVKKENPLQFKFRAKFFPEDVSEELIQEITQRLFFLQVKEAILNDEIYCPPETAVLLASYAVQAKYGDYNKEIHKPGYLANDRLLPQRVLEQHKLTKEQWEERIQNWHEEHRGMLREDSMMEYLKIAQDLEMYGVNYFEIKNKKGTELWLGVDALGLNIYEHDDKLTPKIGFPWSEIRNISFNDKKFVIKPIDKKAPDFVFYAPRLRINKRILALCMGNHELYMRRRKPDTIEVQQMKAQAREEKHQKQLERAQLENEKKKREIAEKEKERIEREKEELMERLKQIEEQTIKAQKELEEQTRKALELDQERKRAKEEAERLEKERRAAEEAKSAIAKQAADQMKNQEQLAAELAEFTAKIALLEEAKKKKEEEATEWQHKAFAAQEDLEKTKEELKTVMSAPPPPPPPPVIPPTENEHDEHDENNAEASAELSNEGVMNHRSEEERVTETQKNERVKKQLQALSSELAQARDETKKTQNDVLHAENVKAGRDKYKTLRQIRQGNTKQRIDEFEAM
# UniProt Q7Z6M1, sequence (Q7Z6M1 whole entry, looked up): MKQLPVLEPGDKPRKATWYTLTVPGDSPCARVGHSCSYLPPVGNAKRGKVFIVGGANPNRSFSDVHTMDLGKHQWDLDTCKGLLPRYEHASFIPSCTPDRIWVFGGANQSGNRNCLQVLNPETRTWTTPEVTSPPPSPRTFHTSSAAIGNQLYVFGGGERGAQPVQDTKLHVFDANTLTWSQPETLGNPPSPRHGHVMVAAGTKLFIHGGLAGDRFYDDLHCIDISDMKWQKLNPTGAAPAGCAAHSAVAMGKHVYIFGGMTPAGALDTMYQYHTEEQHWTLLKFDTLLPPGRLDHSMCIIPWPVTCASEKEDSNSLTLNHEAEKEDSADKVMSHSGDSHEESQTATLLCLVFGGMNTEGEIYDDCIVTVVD
# UniProt P31949, sequence (P31949 whole entry, looked up): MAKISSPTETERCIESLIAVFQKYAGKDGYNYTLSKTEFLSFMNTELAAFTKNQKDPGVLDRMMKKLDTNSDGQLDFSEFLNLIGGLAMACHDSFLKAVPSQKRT
# UniProt P23921, sequence (P23921 whole entry, looked up): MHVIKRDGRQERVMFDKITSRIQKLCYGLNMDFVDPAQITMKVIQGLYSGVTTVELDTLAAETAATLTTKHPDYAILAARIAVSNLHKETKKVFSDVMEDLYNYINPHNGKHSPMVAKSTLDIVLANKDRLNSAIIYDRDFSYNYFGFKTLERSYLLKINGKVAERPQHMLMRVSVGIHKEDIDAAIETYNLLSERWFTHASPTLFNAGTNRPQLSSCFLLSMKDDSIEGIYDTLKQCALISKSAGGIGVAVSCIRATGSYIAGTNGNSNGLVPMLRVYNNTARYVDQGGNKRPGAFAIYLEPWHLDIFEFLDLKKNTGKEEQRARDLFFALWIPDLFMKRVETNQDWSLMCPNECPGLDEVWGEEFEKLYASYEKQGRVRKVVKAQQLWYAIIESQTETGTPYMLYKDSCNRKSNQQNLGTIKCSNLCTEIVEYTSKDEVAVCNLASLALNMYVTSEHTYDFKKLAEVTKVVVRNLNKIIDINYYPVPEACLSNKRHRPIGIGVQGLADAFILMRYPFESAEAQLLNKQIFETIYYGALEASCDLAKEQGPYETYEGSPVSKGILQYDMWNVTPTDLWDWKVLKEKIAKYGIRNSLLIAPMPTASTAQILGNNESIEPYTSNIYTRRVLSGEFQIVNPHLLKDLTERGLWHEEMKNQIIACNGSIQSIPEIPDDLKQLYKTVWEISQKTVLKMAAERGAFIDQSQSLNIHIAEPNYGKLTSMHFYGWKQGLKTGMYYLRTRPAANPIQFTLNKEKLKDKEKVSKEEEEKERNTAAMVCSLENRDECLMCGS
# UniProt Q53S08, sequence (Q53S08 whole entry, looked up): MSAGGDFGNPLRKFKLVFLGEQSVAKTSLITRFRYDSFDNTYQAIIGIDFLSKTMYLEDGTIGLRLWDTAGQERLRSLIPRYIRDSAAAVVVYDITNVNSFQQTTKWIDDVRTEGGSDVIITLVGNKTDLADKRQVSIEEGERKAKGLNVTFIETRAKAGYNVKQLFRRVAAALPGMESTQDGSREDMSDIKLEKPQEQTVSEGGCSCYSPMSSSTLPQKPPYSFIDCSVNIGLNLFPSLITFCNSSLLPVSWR
# UniProt Q9P0P0, sequence (Q9P0P0 whole entry, looked up): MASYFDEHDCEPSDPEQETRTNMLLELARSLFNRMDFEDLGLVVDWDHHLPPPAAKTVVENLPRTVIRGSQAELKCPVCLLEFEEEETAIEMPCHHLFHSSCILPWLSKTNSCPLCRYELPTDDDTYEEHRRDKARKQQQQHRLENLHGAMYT
row,Target,log2 fold change
1,SERPINI1 (UniProt Q99574),-0.024 (inactive)
2,SASS6 (UniProt Q6UVJ0),0.015 (inactive)
3,RPS6KB1 (UniProt P23443),-0.029 (inactive)
4,SAMHD1 (UniProt Q9Y3Z3),0.006 (inactive)
5,S100A11 (UniProt P31949),0.058 (inactive)
6,RTN4IP1 (UniProt Q8WWV3),-0.008 (inactive)
7,RIOK3 (UniProt O14730),0.001 (inactive)
8,RAB6D (UniProt Q53S08),0.009 (inactive)
9,RHAG (UniProt Q02094),0.08 (inactive)
10,RIPK1 (UniProt Q13546),0.001 (inactive)
11,RMC1 (UniProt Q96DM3),0.009 (inactive)
12,RAB21 (UniProt Q9UL25),-0.023 (inactive)
13,RABEPK (UniProt Q7Z6M1),0.008 (inactive)
14,SCO1 (UniProt O75880),0.021 (inactive)
15,RINT1 (UniProt Q6NUQ1),-0.02 (inactive)
16,RDH14 (UniProt Q9HBH5),-0.073 (inactive)
17,RPL31 (UniProt P62899),-0.013 (inactive)

row,Target,log2 fold change
1,RAF1 isoform 2 (UniProt P04049),0.359 (active)
2,RDX (UniProt P35241),-0.021 (inactive)
3,RPS4X (UniProt P62701),-0.008 (inactive)
4,RIC1 (UniProt Q4ADV7),0.113 (inactive)
5,RRM1 (UniProt P23921),-0.009 (inactive)
6,RNF123 (UniProt Q5XPI4),0.027 (inactive)
7,RNF181 (UniProt Q9P0P0),0.03 (inactive)
8,"RNF213, A0A0A0MTC1",0.014 (inactive)
9,RNF168 (UniProt Q8IYW5),0.026 (inactive)
10,SAR1B (UniProt Q9Y6B6),0.026 (inactive)
11,RFC2 (UniProt P35250),0.008 (inactive)
12,SBF1 isoform 4 (UniProt O95248),-0.012 (inactive)
13,SERINC3 (UniProt Q13530),0.049 (inactive)
14,RPS29 (UniProt P62273),-0.108 (inactive)
15,RPS26P11 (UniProt Q5JNZ5),0.024 (inactive)
16,RFC5 (UniProt P40937),0.014 (inactive)
